The supplement of paper PMC12645437, “Orthogonal IMiD-Degron Pairs Induce Selective Protein Degradation in Cells” (ACS Chemical Biology, 2025)
The full ranking holds about 8,300 sequences; the median of “log2 fold change of degron read counts, EGFP-low vs EGFP+ sorted cells (limma voom), compound-induced degradation” is about -1.1, and the highest 2% start at about 3.2. What follows is part of a selection rich in the highest values, with near analogues and random picks from the rest.

Molecular target: T1, CRBN, Q96SW2
T1 chain: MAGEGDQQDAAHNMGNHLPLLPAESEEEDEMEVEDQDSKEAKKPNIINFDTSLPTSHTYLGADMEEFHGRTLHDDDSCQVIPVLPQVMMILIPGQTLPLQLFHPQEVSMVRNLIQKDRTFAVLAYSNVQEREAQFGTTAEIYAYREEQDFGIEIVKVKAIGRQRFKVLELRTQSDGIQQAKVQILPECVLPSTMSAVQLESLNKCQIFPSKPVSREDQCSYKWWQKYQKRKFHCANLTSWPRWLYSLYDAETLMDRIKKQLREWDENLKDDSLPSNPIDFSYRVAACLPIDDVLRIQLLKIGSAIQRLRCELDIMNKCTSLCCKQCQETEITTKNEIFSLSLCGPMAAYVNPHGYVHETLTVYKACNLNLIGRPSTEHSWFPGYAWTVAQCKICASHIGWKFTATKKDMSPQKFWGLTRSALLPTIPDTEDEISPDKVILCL
Assay: log2 fold change of degron read counts, EGFP-low vs EGFP+ sorted cells (limma voom), compound-induced degradation; higher = more compound-induced degradation of the degron-EGFP fusion; degrons are variants of IKZF1/3 zinc finger 2; compound dose not given here
Conditions: Jurkat, 18 h

[1] = compound: compound 19 (5-tert-butyl-thalidomide)
[2] = compound: compound 22 (5-morpholino-thalidomide)
[3] = compound: compound 33 (diphenyl IMiD analogue)
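Further: pooled lentiviral library of zinc finger degron-EGFP fusions in mCherry-positive Jurkat cells, FACS-sorted after compound exposure, with degron abundance counted by next-generation sequencing.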

Sequence	log2 fold change of degron read counts [1]	log2 fold change of degron read counts [2]	log2 fold change of degron read counts [3]	log2 fold change of degron read counts (compound: thalidomide)
FMCNVCGAQFTQKGNLLRHIKL [46F_47M_49N_50V_52G_53A_54Q_55F_67L_, Q9UKT9]	-1.96	-1.18	1.65	-0.484
FYCNVCGAEFTQKGNLLRHIKL [46F_47Y_49N_50V_52G_53A_54E_55F_67L_, Q9UKT9]	0.141	-0.307	-0.204	-1.92
FDCSVCGHGFTQKGNLLRHIKL [46F_47D_49S_50V_52G_53H_54G_55F_67L_, Q9UKT9]	-2.13	-2.49	-2.85	-2.61
FICEICGHPFTQKGNLLRHIKL [46F_47I_49E_50I_52G_53H_54P_55F_67L_, Q9UKT9]	-2.2	-1.74	-1.09	-0.749
FTCNQCGAFFTQKGNLLRHIKL [46F_47T_49N_50Q_52G_53A_54F_55F_67L_, Q9UKT9]	-2.21	-2.47	-2.04	-1.89
FMCDQCGAMFTQKGNLLRHIKL [46F_47M_49D_50Q_52G_53A_54M_55F_67L_, Q9UKT9]	-2.85	-3.27	-1.88	-2.89
FVCEICGRYFTQKGNLLRHIKL [46F_47V_49E_50I_52G_53R_54Y_55F_67L_, Q9UKT9]	-1.62	-1.93	-1.15	-0.136
LACPICGFQCTQKGNLLRHIKL [46L_47A_49P_50I_52G_53F_54Q_55C_67L_, Q9UKT9]	3.44	2.59	1.86	1.78
LHCPICGFQCTQKGNLLRHIKL [46L_47H_49P_50I_52G_53F_54Q_55C_67L_, Q9UKT9]	2.57	2.67	2.36	1.96
LSCPICGFQCTQKGNLLRHIKL [46L_47S_49P_50I_52G_53F_54Q_55C_67L_, Q9UKT9]	2.31	2.18	1.54	1.93
LGCPICGFQCTQKGNLLRHIKL [46L_47G_49P_50I_52G_53F_54Q_55C_67L_, Q9UKT9]	3.74	2.31	1.15	1.18
LECPICGFQCTQKGNLLRHIKL [46L_47E_49P_50I_52G_53F_54Q_55C_67L_, Q9UKT9]	-0.146	-0.246	2.16	3.16
LVCPICGFQCTQKGNLLRHIKL [46L_47V_49P_50I_52G_53F_54Q_55C_67L_, Q9UKT9]	1.16	2.72	2.04	3.09
FCCPQCGAHFTQKGNLLRHIKL [46F_47C_49P_50Q_52G_53A_54H_55F_67L_, Q9UKT9]	-1.46	-2.19	-0.412	-1.42
FKCNQCGHPFTQKGNLLRHIKL [46F_47K_49N_50Q_52G_53H_54P_55F_67L_, Q9UKT9]	-2.61	-2.63	-2.72	-2.3
LKCEICGFTCTQKGNLLRHIKL [46L_47K_49E_50I_52G_53F_54T_55C_67L_, Q9UKT9]	-1	-2.29	-1.73	0.124
LTCEICGFTCTQKGNLLRHIKL [46L_47T_49E_50I_52G_53F_54T_55C_67L_, Q9UKT9]	1.29	2.89	2.18	3.14
LWCEICGFTCTQKGNLLRHIKL [46L_47W_49E_50I_52G_53F_54T_55C_67L_, Q9UKT9]	3.55	3.79	3.08	1.83
LQCEICGFTCTQKGNLLRHIKL [46L_47Q_49E_50I_52G_53F_54T_55C_67L_, Q9UKT9]	1.59	2.54	2.34	3.65
LVCEICGFTCTQKGNLLRHIKL [46L_47V_49E_50I_52G_53F_54T_55C_67L_, Q9UKT9]	1.83	2.47	2.5	3.21
LGCEICGFTCTQKGNLLRHIKL [46L_47G_49E_50I_52G_53F_54T_55C_67L_, Q9UKT9]	2.28	2.37	0.519	0.415
LSCEICGFTCTQKGNLLRHIKL [46L_47S_49E_50I_52G_53F_54T_55C_67L_, Q9UKT9]	3.05	2.87	1.94	1.96
LACEICGFTCTQKGNLLRHIKL [46L_47A_49E_50I_52G_53F_54T_55C_67L_, Q9UKT9]	3.48	3.3	1.55	1.36
LMCEICGFTCTQKGNLLRHIKL [46L_47M_49E_50I_52G_53F_54T_55C_67L_, Q9UKT9]	0.136	1.5	3.07	2.97
LLCEICGFTCTQKGNLLRHIKL [46L_47L_49E_50I_52G_53F_54T_55C_67L_, Q9UKT9]	0.0109	-0.207	1.27	2.65
LYCEICGFTCTQKGNLLRHIKL [46L_47Y_49E_50I_52G_53F_54T_55C_67L_, Q9UKT9]	3.57	3.51	3.19	2.25
LDCEICGFTCTQKGNLLRHIKL [46L_47D_49E_50I_52G_53F_54T_55C_67L_, Q9UKT9]	0.0603	-0.828	-0.732	0.278
LCCEICGFTCTQKGNLLRHIKL [46L_47C_49E_50I_52G_53F_54T_55C_67L_, Q9UKT9]	2.49	2.78	2.65	2.98
